# Bioassay records from PubChem BioAssay.
# Only some compounds are listed: those with a hit (about 6.9% of all), similar ones and a draw of the others.
# Giardia killer = Small Molecules that selectively kill Giardia lamblia: qHTS | activity change, % at 7.66 µM, hits read low | actives 0.15% (n = 340,000) | AID 540267, 2011 | Giardia lamblia trophozoite viability; in the data active = activity change below about -80%; inconclusive = between about -30% and that limit;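 also: parasites exposed to compound for two days anaerobically before the ATP read; % is scaled to controls: 0 for no effect and ±100 for the full control effect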
#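 Compounds were tested on trophozoites seeded at 100 cells/well and held 48 hrs at 37 deg C anaerobically. An ATP-based luminescent kit measured the remaining live cells.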
# MCF10A rereplic = A quantitative high throughput screen for small molecules that induce DNA re-replication in MCF 10a normal breast cells | actives 2.9% (n = 350,000) | MCF 10A DNA re-replication, Hoechst nuclear intensity, 48 h | Potency, µM (titrated, usually from 46.1 µM), inactives show top-dose activity, positive = re-replication, hits mostly activators | AID 624296, 2012; also: potency is read from the fitted curve at half-maximal effect; % of control where 0% means no effect; nearly all actives have a fitted effect of over 50% in size
# SW480 rerep = A quantitative high throughput screen for small molecules that induce DNA re-replication in SW480 colon adenocarcinoma cells; AID 624297, 2012; Potency, µM (series often up to 46.1 µM), inactives show at the highest dose re-replication activation, most hits filed as activators; actives 1.8% (n = 340,000); SW480 DNA re-replication, Hoechst DNA content imaging, 48 h; also: potency is read from the fitted curve at half-maximal effect; % of control where 0% means no effect; nearly all actives have a fitted effect of over 55% in size
#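 First, 250 cells per well were seeded. Next, compound or vehicle (23 nL) was pinned in, plates sat 48 hr at 37 C. Finally Hoechst was added for 40 min before fluorescence scanning.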
# IL-1B inflam inh = qHTS for Inhibitors of Inflammasome Signaling: IL-1-beta AlphaLISA Primary Screen | THP-1 LPS/ATP IL-1B secretion, AlphaLISA, 16 h; hits give low values | activity change, % at 57.5 µM | actives 4.7% (n = 360,000); in the data active = activity change below about -50%; inconclusive = mostly about -30% to -49%; also: % is scaled to controls: 0 for no effect and ±100 for the full control effect
#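 Secreted IL-1B measured by AlphaLISA bead assay after 16 h compound exposure of THP-1 cells; compounds (final up to 57.5 uM) added 1 h before LPS (250 ng/mL) and ATP (1.25 mM) stimulation; lower signal means less secretion.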
# Vif-A3G inh = qHTS for Inhibitors of Vif-A3G Interactions: qHTS | DNA dC->dU-editing enzyme APOBEC-3G (Homo sapiens), Q9HC16 | HeLa A3G-eYFP + Vif (tagged APOBEC3G with the HIV-1 protein that degrades it), YFP fluorescence, overnight | Potency, µM (titrated, usually from 46.1 µM), for inactives: at the top dose activity, negative = active, most hits filed as inhibitors | actives 0.076% (n = 410,000) | AID 602310, 2012; also: potency is read from the fitted curve at half-maximal effect; % is scaled to controls: 0 for no effect and ±100 for the full control effect; nearly all actives have a fitted effect of over 60% in size
# Target sequence (Q9HC16 whole entry, looked up): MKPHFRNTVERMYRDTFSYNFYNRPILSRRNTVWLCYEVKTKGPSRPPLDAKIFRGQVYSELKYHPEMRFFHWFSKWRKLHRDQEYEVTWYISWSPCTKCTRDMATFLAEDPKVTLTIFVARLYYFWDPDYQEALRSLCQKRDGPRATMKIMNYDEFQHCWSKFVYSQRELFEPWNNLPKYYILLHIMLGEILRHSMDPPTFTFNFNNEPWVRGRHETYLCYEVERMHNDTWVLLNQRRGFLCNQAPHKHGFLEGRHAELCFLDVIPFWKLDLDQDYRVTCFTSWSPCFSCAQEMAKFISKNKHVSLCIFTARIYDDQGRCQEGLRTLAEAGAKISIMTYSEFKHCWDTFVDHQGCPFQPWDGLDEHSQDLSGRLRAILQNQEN
#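 Read-out is eYFP fluorescence (Ex 488/Em 500-530) from Vif-expressing HeLa A3G-eYFP cells; more signal means A3G escaped Vif-mediated degradation. Cells plated overnight, compound pinned in, incubated overnight at 37 deg C.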
# Vif-APOBEC3F blk = qHTS for Inhibitors of Vif-A3F Interactions: qHTS. Potency, µM (series often up to 46.1 µM), for the others: at the top dose activity, negative = active. actives 0.2% (n = 390,000). AID 602313, 2012. HeLa A3F-eYFP + Vif (tagged APOBEC3F with the HIV-1 protein that degrades it), YFP fluorescence increase; also: potency is read from the fitted curve at half-maximal effect; % of control where 0% means no effect; nearly all actives have a fitted effect of over 65% in size
#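 Fluorescence increase (Ex 488/Em 500-530) after overnight compound treatment at 37 deg C flags inhibition of Vif-driven A3F-eYFP loss in stable HeLa A3F-eYFP/Vif cells seeded overnight beforehand.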
# * hit, by the source's call; i = inactive; ? = inconclusive; . = no result given; [ ] = another dose, or the depositor's remark. Unless noted, calls follow the shape of the dose curve; as a rule, active = well fitted curve in the direction sought with a large enough effect; inconclusive = small, poorly fitted or top-dose-only effect, or another doubt; inactive = no such curve, though single readings can be large; an effect the other way counts as inactive or inconclusive.
SMILES,Giardia killer,MCF10A rereplic,SW480 rerep,IL-1B inflam inh,Vif-A3G inh,Vif-APOBEC3F blk
CN(C)c1ccc(/C=C2\Cc3ccccc3C2=O)cc1,.,.,.,.,3.2µM*,.
COc1ccccc1Cn1ccn(Cc2c(F)cccc2Cl)c(=O)c1=O,.,.,.,.,-3%,7%
O=C(O)c1ccccc1/C=N/Nc1ccc(S(=O)(=O)N2CCOCC2)cc1[N+](=O)[O-],11,9%,-15%,-7,6.3µM*,0%
COc1ccc(/C=N\NC(=O)c2ccccc2Cl)cc1COc1c(F)c(F)c(F)c(F)c1F,1,9.2µM*,?,i,?,-5%
CCCCCCCCN1C(=O)[C@H](CC(=O)NCc2cccs2)C[C@@]2(C(=O)OCC)CCCC=C12,.,.,.,-62*,.,.
COC(=O)c1cccc(NS(=O)(=O)c2cccs2)c1C,-13,-3%,0%,-6,0%,5%
O=C1N(c2ccccc2)C2CS(=O)(=O)CC2N1c1ccc(Cl)c(Cl)c1 (centres undefined),10,3%,-5%,-55*,-2%,-6%
CCOc1ccc2oc(=O)cc(CN3CCN(Cc4ccc(F)cc4)CC3)c2c1,.,.,.,.,4%,8%
Cc1ccc2nc(C3CCCCC3)c(Cc3ccsc3)n2c1,.,.,.,-11,.,.
CCOC(=O)C1CCN(C(=O)COc2ccc(Br)cc2)CC1,10,15%,-11%,19,-8%,-11%
Cc1cn2c(=O)cc(COC(=O)c3ccc(NC(=O)c4ccc(C(C)(C)C)cc4)cc3)nc2s1,.,.,.,.,1%,-6%
CN=C1NC(C)(C)C2CCC(C)(CC2)S1,-18,12µM*,2%,-14,2%,-5%
Cc1cc(C)cc(NC(=O)N2CCNC(=O)C2CC(=O)Nc2cc(Cl)ccc2Cl)c1 (centres undefined),-3,0%,1%,-57*,-3%,-6%
Cc1cc(C2C(C#N)=C(N)Oc3n[nH]c(C)c32)c(C)s1 (centres undefined),-8,?,6%,?,-23%,-6%
CCCCC[C@H](C)N1C[C@@H](COCc2ccccc2)Oc2cc(N3CCC[C@H]3CO)ccc2S1(=O)=O,.,.,.,-23,.,.
Cc1cccc(C(=O)Nc2sc(C)c(-c3ccccc3)c2C#N)c1,-10,9.2µM*,-4%,-24,2%,-2%
COc1cccc(/C=C/C(=O)Nc2cccc(C(C)=O)c2)c1OC,?,1%,-10%,-21,1%,-6%
COc1cc(/C=C2\SC(=S)N(Nc3ncc(C(F)(F)F)cc3Cl)C2=O)ccc1O,2,?,11%,?,?,22µM*
CCOc1ccc(N2C(=O)/C(=C/c3cc(OC)c(OC)c(OC)c3)N(CC(=O)OC)C2=S)cc1,8,23µM*,14%,-90*,2%,-20%
COc1cc(/C=C2\SC(=S)N(Nc3ccccc3)C2=O)ccc1O,-2,?,-6%,1,?,?
CCC(C)NCCCOc1c(C)cc(C)cc1Br (centres undefined),-8,?,16µM*,-76*,2%,-11%
CCN(C(=O)c1cc2cc3ccc(C)cc3nc2o1)c1ccc(OC)cc1,-4,?,-2%,-52*,-8%,-14%
COc1ccc(C)cc1NC(=O)c1cnc2ccc(C)cn2c1=O,.,.,.,.,-4%,-1%
COc1cc(-c2nc(-c3ccc(NC(=O)c4ccc(Br)o4)cc3)no2)cc(OC)c1OC,19,5.2µM*,17%,42,-12%,-11%
CC1=C(C)CS(=O)N(S(=O)(=O)c2ccccc2)C1 (centres undefined),4,?,?,-50*,-6%,?
SMILES,Giardia killer,MCF10A rereplic,SW480 rerep,IL-1B inflam inh,Vif-A3G inh,Vif-APOBEC3F blk
O=C(Nc1cc(S(=O)(=O)N2CCOCC2)ccc1N1CCCCC1)c1cc(-c2ccccn2)nc2ccccc12,-4,12%,1%,-11,-6%,2%
CN(C)c1nc(N/N=C/c2c[nH]c3ccccc23)nc(N2CCOCC2)n1,72,19%,15µM*,?,0%,7%
COC(=O)c1c(NC(=O)Cc2ccccc2)sc2c1CC(C)(C)NC2(C)C,-3,28%,3%,?,-2%,2%
CCN(CC)S(=O)(=O)c1nnc(NC(=O)COc2ccc(C)cc2)s1,.,.,.,.,-3%,5%
COCCCNc1nc2cc(OC)c(OC)cc2c2nc(-c3ccccc3)nn12,-10,6%,-3%,-4,2%,-7%
Cc1ccc(OCCCCN2CCc3ccccc3C2)cc1,8,15µM*,-1%,?,-2%,-23%
NS(=O)(=O)c1ccc(NCc2cc(Cl)ccc2OCc2ccccc2F)cc1,-12,?,-1%,-74*,-8%,-9%
O=C(Nc1ccc(-c2nc3ncccc3o2)cc1)c1ccc(Br)o1,3,5%,?,-55*,?,-23%
CN1CCN(c2ccccc2NC(=O)c2c(F)cccc2F)CC1,-11,-4%,-3%,1,-1%,-2%
COc1ccc(NC(=O)CSc2nc3nc(C)c(Cc4ccccc4)c(C)n3n2)cc1OC,.,.,.,.,1%,-6%
COc1ccc(NC(=O)C2CCCN(c3nccc(C)n3)C2)cc1 (centres undefined),-16,15%,-19%,9,-1%,-2%
CC(=O)N1CCC2(CC1)OC(=O)C(C)=C2C(=O)Nc1ccccc1C(F)(F)F,.,.,.,.,1%,-15%
N#CC(c1ccccc1)N(CCCCl)C(=O)c1ccccc1 (centres undefined),12,?,15µM*,11,1%,3%
COc1cccc(CN2C(=O)N(c3ccc(C)cc3)C(=O)C2CC(=O)Nc2cc(OC)cc(OC)c2)c1 (centres undefined),.,.,.,.,-3%,1%
COCCOC(=O)c1c(C)oc2ccc(O)c(CN3CCC(C)CC3)c12 (tested in a mixture with another compound),2,-4%,-9%,-52*,3%,-8%
COc1ccc(NC(=O)CCOc2ccccc2C)cc1S(=O)(=O)N1CCCCC1,-14,-12%,-94%,-60*,2%,-11%
Cc1ccc(/C=N/NC(=O)c2cccc(NC(=O)c3ccccc3C)c2)o1,-7,-45%,-33%,0,-4%,3%
CCCCOC(=O)CSC1=C(C#N)C(c2cccnc2)C(C(=O)OCC)=C(c2ccccc2)N1 (centres undefined),3,18µM*,23µM*,-27,-1%,-23%
Cn1nnnc1Sc1ncnc2scc(-c3ccccc3C(F)(F)F)c12,1,79%,?,.,-23%,3%
CCCn1nc(NC(=O)C2CCCO2)c2cc3cc(C)ccc3nc21 (centres undefined),13,?,?,-8,-6%,6%
COc1ccc(N=C2SC(CC(=O)Nc3ccccc3)C(=O)N2Cc2ccccn2)cc1 (centres undefined),-28,2%,?,-67*,0%,0%
COc1ccc(CNC(=O)Cn2ncn3nc(-c4cccs4)cc3c2=O)cc1,.,.,.,.,-6%,2%
